Source: PubChem BioAssay (NCATS)
Inconclusive results are not listed. The source made the active and inactive calls. Unless noted, calls follow the shape of the dose curve; as a rule, active = well fitted curve in the direction sought with a large enough effect; inconclusive = small, poorly fitted or top-dose-only effect, or another doubt; inactive = no such curve, though single readings can be large; an effect the other way counts as inactive or inconclusive.

Columns and labels:
[1] = target: Aldehyde dehydrogenase, mitochondrial (Homo sapiens) (UniProt P05091); assay: qHTS for Inhibitors of the Aldehyde Dehydrogenase Family (ALDH2) Primary screen (AID 2061308); also: nearly all actives have a fitted effect of over 55% in size
[2] = target: Retinaldehyde dehydrogenase 3 (Homo sapiens) (UniProt P47895); assay: qHTS for Inhibitors of the Aldehyde Dehydrogenase Family (ALDH1A3) Validation screen (AID 2061312); also: nearly all actives have a fitted effect of over 45% in size
[3] = target: Retinaldehyde dehydrogenase 3 (Homo sapiens) (UniProt P47895); assay: qHTS for Inhibitors of the Aldehyde Dehydrogenase Family (ALDH1A3) Primary screen (AID 2061315)
[4] = target: Aldehyde dehydrogenase, mitochondrial (Homo sapiens) (UniProt P05091); assay: qHTS for Inhibitors of the Aldehyde Dehydrogenase Family (ALDH2) Confirmatory screens (AID 2061303; active = well fitted inhibition curve with a large enough effect; title and protocol of this record describe different tests; also: nearly all actives have a fitted effect of over 45% in size)

Measured: Potency

COc1cccc(-n2nc(C(=O)O)cc2-c2ccc(C3CCCCC3)c(Cl)c2)c1
inactive: [1] | [2] | [3]

O=C(NCc1ccc(F)cc1)C(=O)c1c[nH]c2ccccc12
inactive: [1] | [2] | [3]

OCC(O)C(c1c[nH]c2ccccc12)c1c[nH]c2ccccc12 (stereo not given)
inactive: [4] | [1] | [3]

CCN(CC)Cc1ccc(C(=O)N(CCc2ccccc2OC)[C@@H]2CCNC2)cc1
inactive: [1] | [2] | [3]

O=c1[nH]c(=O)n([C@H]2CCCO2)cc1F
inactive: [1] | [2] | [3]
